Bioassay records from PubChem BioAssay.
Sm TGR block – qHTS Assay for the Inhibitors of Schistosoma Mansoni Peroxiredoxins; Potency, µM (highest dose often 114 µM), without a hit: at the top dose activity change, negative = inhibition, hits mostly inhibitors; AID 485364, 2010; actives 3% (n = 360,000); purified TGR, DTNB reduction, TNB absorbance 405 nm; Schistosoma mansoni thioredoxin glutathione reductase (TGR), Q962Y6; further: potency means the concentration at half of the fitted maximal effect; on the % scale 0 is the no-effect control and ±100 the full control effect; nearly all actives have a fitted effect of over 60% in size
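First, TGR (20 nM dispensed) and NADPH were mixed with compound. Second, a 15 min room-temperature incubation followed. Third, further NADPH and then DTNB were added to start the reaction. Finally, TNB absorbance was monitored kinetically.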
TbPYK inhibitor – qHTS of Trypanosoma Brucei Inhibitors | pyruvate kinase (Trypanosoma brucei), Q57TT1 | TbPYK enzyme, Kinase-Glo Plus ATP luminescence, 45 min | Potency, µM (top dose mostly 76.8 µM), inactives show top-dose activity, negative = inhibition, hits mostly inhibitors | actives 0.12% (n = 410,000); further: potency means the concentration at half of the fitted maximal effect; on the % scale 0 is the no-effect control and ±100 the full control effect; nearly all actives have a fitted effect of over 50% in size
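In this concentration-response screen, enzyme-free wells defined baseline while DMSO plates tracked drift. Each reaction combined TbPYK, substrate, compound and 130 uM ADP for 45 min at room temperature. Kinase-Glo Plus luminescence gave the signal.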
CHX counter – Cycloheximide Counterscreen for Small Molecule Inhibitors of Shiga Toxin. cell reporter, cycloheximide protein synthesis inhibition counterscreen. max response, %. actives 12% (n = 300,000). AID 2314, 2010; in the data active means max response mostly above about 13%, no sharp cut-off; inactive means mostly below about 14%; further: read at 38.3 µM for the half of the compounds with a filed dose; 0% is about no effect
Shiga toxin inh – A qHTS for Small Molecule Inhibitors of Shiga Toxin; Vero cells, Shiga toxin protein synthesis inhibition reporter; inhibition, % at 38.7 µM; actives 9.2% (n = 290,000); AID 2315, 2010; in the data active means inhibition mostly above about 28%, no sharp cut-off; inactive means mostly below about 43%; further: 0% is about no effect
LmPK inh – qHTS Assay for Inhibitors of Leishmania Mexicana Pyruvate Kinase (LmPK) | Q27686 | purified LmPK, Kinase-Glo ATP luminescence, 1 h | Potency, µM (series often up to 57.5 µM), for inactives: at the highest dose activity change, negative = inhibition, actives largely listed as inhibitors | actives 0.37% (n = 290,000) | AID 1721, 2009; further: potency means the concentration at half of the fitted maximal effect; on the % scale 0 is the no-effect control and ±100 the full control effect
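Purified LmPK (0.1 nM) with 0.5 mM PEP and 0.1 mM ADP in imidazole buffer pH 7.2 with MgCl2/KCl, 1 h at room temperature. ATP formed was read by luciferase luminescence and normalized to no-enzyme and uninhibited controls.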
FBPA Giardia inh – qHTS Assay for Inhibitors of Fructose-1,6-bisphosphate Aldolase from Giardia Lamblia; Potency, µM (top dose mostly 59.6 µM), for the others: top-dose activity, negative = inhibition, actives largely listed as inhibitors; purified Giardia FBPA; A8B2U2; AID 2451, 2010; actives 0.71% (n = 290,000); further: potency means the concentration at half of the fitted maximal effect; on the % scale 0 is the no-effect control and ±100 the full control effect; nearly all actives have a fitted effect of over 55% in size
Target sequence (A8B2U2 whole entry, looked up): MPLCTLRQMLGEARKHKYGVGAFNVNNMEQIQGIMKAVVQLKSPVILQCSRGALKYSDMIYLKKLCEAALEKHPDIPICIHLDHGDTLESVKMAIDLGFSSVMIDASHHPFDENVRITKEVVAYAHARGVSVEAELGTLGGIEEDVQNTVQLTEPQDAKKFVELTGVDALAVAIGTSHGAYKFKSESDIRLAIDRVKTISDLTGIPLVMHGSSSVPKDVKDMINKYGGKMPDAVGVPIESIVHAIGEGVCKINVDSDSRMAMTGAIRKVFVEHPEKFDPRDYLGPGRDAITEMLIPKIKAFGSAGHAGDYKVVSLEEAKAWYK
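Giardia FBPA (40 nM reagent) was preincubated 10 min at RT with compound (up to 57.5 uM final), then substrate plus GAPDH/TPI/NAD/arsenate coupling system with diaphorase/resazurin was added; resorufin fluorescence (525/598 nm) was read after 20 min.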
* = called active by the depositor. Many of the other results were omitted from the sample, so hits are more common in it than they were. Unless noted, the call rests on the fitted dose curve; in most records, active means well fitted curve in the direction sought with a large enough effect; inconclusive means small, poorly fitted or top-dose-only effect, or another doubt; inactive means no such curve, though single readings can be large; an effect the other way counts as inactive or inconclusive.

What do the screens show for `CN(Cc1ccccc1)S(=O)(=O)c1nnc(NC(=O)c2cccc(Cl)c2)s1`?
Sm TGR block: -22.5%; TbPYK inhibitor: -0.3%

Results for CCCc1cc(C(=O)Nc2ccc(CC)cc2)no1 ?
Sm TGR block: -1.8%; TbPYK inhibitor: -5.4%; CHX counter: 54.3*; Shiga toxin inh: 72.6*; LmPK inh: -4.2%; FBPA Giardia inh: -2.6%

What do the screens show for `O=C(c1ccc(Cl)cc1)N1CCN(c2ncccn2)CC1`?
Sm TGR block: 0.0%; TbPYK inhibitor: -8.5%; CHX counter: -2.4; Shiga toxin inh: -3.7; LmPK inh: -5.1%; FBPA Giardia inh: -0.6%

What do the screens show for `COc1ccccc1-n1c(C)c(C(=O)O)c2cc(OC)c3ccccc3c21`?
Sm TGR block: -16.7%; TbPYK inhibitor: -6.6%; CHX counter: 0.2; Shiga toxin inh: -2.8; LmPK inh: 1.9%; FBPA Giardia inh: -10.6%

What do the screens show for `O=[N+]([O-])c1cccc(COc2ccccc2CN2CCCC2)c1`?
TbPYK inhibitor: 0.0%

Results for CCOc1ccc(S(=O)(=O)NCc2ccc3c(c2)CCN3C(=O)c2ccc(C)cc2)cc1 ?
Sm TGR block: 0.9%; TbPYK inhibitor: -2.2%

Results for CC(C)(C)SCCNC(=O)/C=C/c1ccc([N+](=O)[O-])cc1 ?
Sm TGR block: -6.0%; TbPYK inhibitor: 4.5%; CHX counter: 20.6*; Shiga toxin inh: 32.6*; LmPK inh: 0.1%; FBPA Giardia inh: -3.8%

Results for CCOc1ccc2nc(N3CCC(C(=O)Nc4ccc(Br)cc4F)CC3)sc2c1 ?
Sm TGR block: 1.3%; TbPYK inhibitor: -3.7%; CHX counter: 35.3*; Shiga toxin inh: 172.7*

What do the screens show for `O=C(O)C1(c2ccccc2)CCN(S(=O)(=O)c2ccc(Cl)cc2)CC1`?
Sm TGR block: 0.5%; TbPYK inhibitor: 0.0%; CHX counter: -3.8; LmPK inh: 2.8%; FBPA Giardia inh: 13.9%

What do the screens show for `O=C(Nc1ccc(Cl)cc1Cl)C1=Cc2ccccc2OC1`?
Sm TGR block: -3.4%; TbPYK inhibitor: 0.2%; CHX counter: 53.5*; Shiga toxin inh: 67.6*; LmPK inh: -1.4%; FBPA Giardia inh: 0.4%

What do the screens show for `Cc1ccn2c(Nc3c(C)cccc3C)c(-c3ccc(Cl)s3)nc2c1`?
Sm TGR block: -0.6%; TbPYK inhibitor: 3.2%

What do the screens show for `Cc1[nH]c(=S)[nH]c(=O)c1CCCO`?
Sm TGR block: 7.6%; TbPYK inhibitor: 15.0%; CHX counter: -0.8; Shiga toxin inh: -17.6; LmPK inh: -0.1%; FBPA Giardia inh: -29.6%

How did COc1cccc(NC(=O)CSc2nnc3[nH]c(=O)cc(-c4ccccc4)n23)c1 do in these assays?
Sm TGR block: -0.7%; TbPYK inhibitor: -3.9%

How did CCN(CC)S(=O)(=O)c1ccc(OC)c(NC(=O)Cc2cccs2)c1 do in these assays?
Sm TGR block: -1.3%; TbPYK inhibitor: -8.0%; CHX counter: 32.3*; Shiga toxin inh: -11.4; LmPK inh: -4.0%; FBPA Giardia inh: -7.3%

How did COc1cc([N+](=O)[O-])ccc1NC(=S)NNC(=O)CCC(=O)Nc1ccccc1Cl do in these assays?
Sm TGR block: -8.3%; TbPYK inhibitor: -21.6%; CHX counter: 32.6*; Shiga toxin inh: 28.3*; LmPK inh: -10.4%

What do the screens show for `Nc1ccc(-c2nc3ccc([N+](=O)[O-])cc3[nH]2)cc1`?
Sm TGR block: -8.0%; TbPYK inhibitor: 0.1%; CHX counter: 63.4*; Shiga toxin inh: 52.4; LmPK inh: -19.5%; FBPA Giardia inh: -5.9%

Results for C=CCOC(=O)N[C@H](/C(C(=O)OC)=C(\C)NCc1ccccc1)c1ccc(C)cc1 ?
FBPA Giardia inh: -3.9%

How did COc1cc2c(c(OC)c1OC)-c1ccc(OC)c(=O)cc1[C@@H](NC=O)CC2 do in these assays?
CHX counter: -9.6; Shiga toxin inh: -11.8; FBPA Giardia inh: -15.3%

How did Cc1ccc2cc(C=C(C#N)C#N)c(N3CCCCC3)nc2c1 do in these assays?
Sm TGR block: 3.16µM*; TbPYK inhibitor: -4.9%; CHX counter: 13.2; Shiga toxin inh: 13.8; LmPK inh: -2.1%; FBPA Giardia inh: -15.7%

What do the screens show for `CCSc1nnc(-c2cc(Br)ccc2N)c(=O)[nH]1`?
TbPYK inhibitor: 3.4%; CHX counter: 9.7; Shiga toxin inh: 22.5; LmPK inh: 1.7%; FBPA Giardia inh: 3.6%

How did O=C(NC(=S)N1CCN(Cc2ccc3c(c2)OCO3)CC1)c1ccc(Cl)cc1 do in these assays?
Sm TGR block: 5.2%; TbPYK inhibitor: -19.3%; CHX counter: 14.9*; Shiga toxin inh: 10.5; LmPK inh: -6.7%; FBPA Giardia inh: 18.2%

Results for COC(=O)c1[nH]nc(C(=O)OC(C)(C)C)c1-c1ccccc1 ?
Sm TGR block: 22.4µM*; TbPYK inhibitor: -1.6%; CHX counter: -1.1; Shiga toxin inh: -5.0; LmPK inh: -1.6%; FBPA Giardia inh: -11.7%

Results for COc1ccc(C(=O)N/N=C/c2ccc3cccc(OCc4ccccc4)c3n2)cc1 ?
Sm TGR block: -15.5%; TbPYK inhibitor: 3.3%; CHX counter: 21.5*; Shiga toxin inh: 60.6*; LmPK inh: -3.1%; FBPA Giardia inh: 0.4%

What do the screens show for `Cc1nn(CC(=O)NCc2ccc(OC(C)C)cc2)c(=O)c2c(C)n(-c3ccc(Cl)cc3)nc12`?
Sm TGR block: 3.9%; TbPYK inhibitor: 3.0%

How did Cc1ccccc1NC(=O)c1sc2nc(N3CCOCC3)c3c(c2c1N)CC(C)(C)OC3 do in these assays?
Sm TGR block: 3.1%; TbPYK inhibitor: inconclusive

Results for NC(=O)CSc1nnc(-c2ccc([N+](=O)[O-])cc2)o1 ?
Sm TGR block: 6.0%; TbPYK inhibitor: 1.3%; CHX counter: 18.8*; Shiga toxin inh: 40.0; LmPK inh: -4.5%; FBPA Giardia inh: -1.1%

How did COC(=O)c1sc(-c2cccs2)cc1N do in these assays?
Sm TGR block: 7.1%; TbPYK inhibitor: -5.0%; CHX counter: 39.8*; Shiga toxin inh: 47.2*; LmPK inh: -5.1%; FBPA Giardia inh: 0.9%

How did COc1ccc(C(=O)NCC(c2ccc3c(c2)OCO3)N2CCN(c3ccccc3F)CC2)cc1 (configuration not stated) do in these assays?
Sm TGR block: 1.7%; TbPYK inhibitor: -8.1%

What do the screens show for `CCOC(=O)c1c(NC(C)=O)sc2c(O)c(Br)cc(Br)c12`?
Sm TGR block: 39.8µM*; TbPYK inhibitor: -17.2%; CHX counter: -5.1; Shiga toxin inh: -6.7; LmPK inh: -6.8%; FBPA Giardia inh: inconclusive
